Assay results taken from publication PMC7826789 (International Journal of Molecular Sciences, 2021).

Each compound was assayed on RPS6KA6.

Kinases covered, RPS6KA6:
Fc1ccc(-c2nn3ccccc3c2-c2ccncc2)cc1 [GW434756X]
Nc1nc(-c2cccc(Cl)c2)c(-c2ccc3ncccc3n2)s1 [GW780159X]
C[C@@H]1CCNC(=O)c2cc3ccc(C(=O)Nc4nc5ccccc5n4CCCN(C)C)cc3n21 [BI00645435]
Nc1nc(-c2ccccc2F)c(-c2ccnc3ccccc23)s1 [GW560459]
